This note sets out measurements from PubChem BioAssay (Tox21).

A short description of experiment [1]: qHTS assay for small molecules that induce genotoxicity in human embryonic kidney cells expressing luciferase-tagged ATAD5 (AID 651632). Also: nearly all actives have a fitted effect of over 15% in size. Also: potency is read from the fitted curve at half-maximal effect. An outline of the steps: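 Luminescence read-out: after 16 hr compound exposure at 37C, ATAD5-luciferase HEK293T cells received Amplite, 30 min RT, then CCD imaging. A rise in signal marks genotoxic stress.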
Background: qHTS replaces the single test concentration by a dilution series.

A short description of experiment [2]: qHTS assay for small molecules that induce genotoxicity in human embryonic kidney cells expressing luciferase-tagged ATAD5 - cell viability (AID 651634; calls by dose curve; also: nearly all actives have a fitted effect of over 25% in size). In outline: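 HEK293T ATAD5-luc cells, 2,000/well; compound 15.5 hr, 37C/5% CO2; CellTiter-Fluor 30 min, 37C; fluorescence read.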
A short description of experiment [3]: qHTS assay for small molecule disruptors of the mitochondrial membrane potential (AID 720635). Also: potency is read from the fitted curve at half-maximal effect. In outline:
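HepG2 cells (2,000/well) attached overnight at 37C, then took compound for 1 hr at 37C, 5% CO2. Mito-MPS dye was added for 30 min; fluorescence was read at 490/535 nm (monomers) and 540/590 nm (aggregates).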

A short description of experiment [4]: qHTS assay to test for compound auto fluorescence at 590 nm (red) in HepG2 cells (AID 720674). In outline:
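Compound auto-fluorescence is scored relative to Rose Bengal sodium, measured at 540/590 nm in live HepG2 cultures after 1 hr compound contact (37 C, 5% CO2).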

Experiment [5] can be described thus: qHTS assay to test for compound auto fluorescence at 535 nm (green) in HepG2 cells (AID 720675).
Experiment [6] can be described thus: qHTS assay to test for compound auto fluorescence at 460 nm (blue) in HEK293 cells (AID 720678). An outline of the steps: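 Blue read-out at excitation 405 nm and emission 460 nm follows overnight compound exposure of HEK293 cells at 37C in 5% CO2. Activity is given as auto fluorescence equivalency to triamterene.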
Experiment [7] is described as follows: qHTS assay to test for compound auto fluorescence at 590 nm (red) in HEK293 cells (AID 720679). In outline: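 Red channel, Ex/Em 540/590nm; signal expressed as equivalency to Rose Bengal sodium. HEK293, 2,000 cells/well, 10% dialyzed FBS; 23 nL compound pinned after 4-5 hr attachment; overnight 37C/5% CO2 before reading.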
Experiment [8] in a line: qHTS assay for small molecule agonists of the p53 signaling pathway - cell viability (AID 651633; calls by dose curve;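 also: p53RE-bla HCT reporter cells with a stable beta-lactamase p53 reporter; series mostly up to about 83 µM; nearly all actives have a fitted effect of over 30% in size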). An outline of the steps:
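p53RE-bla cells, seeded at 4,000 per well and rested 5 h at 37 C/5% CO2, received compounds in DMSO for 16 h at 37 C. CellTiter-Glo was then added, and luminescence was read after 30 min at room temperature to gauge cytotoxicity.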

Experiment [9] can be described thus: qHTS assay for small molecule disruptors of the mitochondrial membrane potential - cell viability (AID 720634; calls by dose curve;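 also: human HepG2 liver cancer cells; series mostly up to about 83 µM; nearly all actives have a fitted effect of over 20% in size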). An outline of the steps: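 Luminescence from CellTiter-Glo (ATP content) gave viability in HepG2 cells, read in the same wells as the MMP dye assay after 1 hr compound exposure at 37 C.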

Molecules are shown by their SMILES. Values without a mark were called inactive. Results filed as inconclusive are left out. Activity calls are given as the source filed them. Unless noted, calls follow the shape of the dose curve; as a rule, active = well fitted curve in the direction sought with a large enough effect in the repeat runs; inconclusive = weak or mixed curves; inactive = no such curve, though single readings can be large; an effect the other way counts as inactive or inconclusive.
% is scaled to controls: 0 for no effect and ±100 for the full control effect.

In the case of `CC(C)(C)c1ccc(CCC=O)cc1`, the Potency result in experiment [1], in experiment [2], in experiment [3] and in experiment [6] was “inactive” in each case. Further, the compound was classed as inactive in [4], in experiment [5] and in experiment [7].

On to `CCCc1ccc(OC)cc1`, for which the Potency entry in experiment [1], in [8], in experiment [9], in [3] and in experiment [6] was “inactive” throughout. In addition, the result in experiment [4], in experiment [5] and in experiment [7] was inactive.

Turning to `CCCCCCCCNC`, the Potency result in experiment [1], in experiment [8], in experiment [9], in experiment [3] and in experiment [6] was “inactive” throughout. Besides, the compound was classed as inactive in [4], in [5] and in experiment [7].

In the case of `CC1(C)CC(O)CC(C)(C)N1[O]`, the Potency entry in experiment [8], in [2], in experiment [9] and in [6] was “inactive” in each case. Besides, the call in experiment [4] and in [7] was inactive.

Turning to `C=CC(=O)NC(C)(C)C`, the Potency result in experiment [1], in experiment [8], in experiment [2] and in experiment [6] was “inactive” in each case. Moreover, the outcome in [4], in experiment [5] and in experiment [7] was inactive.

Turning to `COC=O`, in experiment [1], the activation is -1.31% [at 8.08 µM]. For the same compound, in [8], the activity change, negative = cytotoxicity is 21.3% [at 8.08 µM]. Besides, the activity, negative = cytotoxicity in [2] was 20.8% [at 8.08 µM]. Moreover, the fluorescence, relative to Rose Bengal in experiment [4] is 0.0697% [at 9.17 µM]. Also, the fluorescence, % of fluorescein control in experiment [5] was 0.016% [at 9.17 µM]. The fluorescence, % of triamterene in experiment [6] was -0.185% [at 9.17 µM]. Further, in [7], the fluorescence, % of fluorescent control is 0.13% [at 9.17 µM].

Regarding `Oc1ccc(Oc2ccccc2)cc1`, the Potency result in experiment [8], in [2] and in [9] was “inactive” throughout. The Potency in experiment [3] is 20.6 µM (active). Moreover, the outcome in [4], in [5] and in [7] was inactive.

As to `CC(O)CN` (stereo unspecified), the Potency entry in experiment [8], in [9] and in experiment [6] was “inactive” each time. The outcome in experiment [4], in experiment [5] and in experiment [7] was inactive.

Regarding `CC(C)(Cc1c[nH]c2ccccc12)NCC(O)COc1ccccc1C#N` (stereo unspecified), the Potency entry in experiment [1], in experiment [8], in experiment [9] and in experiment [6] was “inactive” throughout. In addition, the result in experiment [4], in [5] and in experiment [7] was inactive.

Take `O=C(O)c1ccc2c(c1)nc(C(=O)NC1CCN(C3CC3)CC1)n2Cc1cc(-c2ccc(Cl)s2)on1`: the Potency entry in [1], in [2] and in experiment [9] was “inactive” in each case. In [4], the fluorescence, relative to Rose Bengal is 0.429% [at 18.6 µM]. Moreover, the fluorescence, % of fluorescein control in [5] was -0.0395% [at 18.6 µM]. Also, in experiment [6], the fluorescence, % of triamterene was 0.0005% [at 18.6 µM]. Further, the fluorescence, % of fluorescent control in experiment [7] was 0.147% [at 18.6 µM].

As for `CC(Cc1ccccc1)(NC(=O)CN)c1ccccc1` (stereo unspecified), the Potency entry in [8], in experiment [2] and in experiment [6] was “inactive” each time. Besides, the call in experiment [4], in [5] and in experiment [7] was inactive.

Turning to `Cc1ccc(NC=O)c(C)c1`, the Potency entry in experiment [1], in experiment [8], in [9] and in experiment [6] was “inactive” each time. Also, the compound was classed as inactive in [4] and in experiment [7].

For `O=C1c2ccccc2C(=O)c2c1ccc(O)c2O`, the Potency entry in experiment [1], in experiment [8] and in [9] was “inactive” throughout. Also, the Potency in [3] was 9.44 µM (active). Also, the outcome in experiment [4], in [5] and in experiment [7] was inactive.

Consider `Nc1ccccc1Nc1ccccc1`, for which the Potency result in experiment [1], in experiment [9] and in experiment [6] was “inactive” in each case. Besides, the outcome in [4] and in experiment [7] was inactive.

For `O=C(Cl)c1ccc(F)c(Cl)c1`, the Potency result in experiment [8] is “inactive”. Also, the compound was called inactive in experiment [4], in [5] and in experiment [7].

`Clc1nc2ccccc2nc1Cl`: the Potency result in [8], in experiment [2], in [9] and in [6] was “inactive” each time. The compound was called inactive in experiment [4], in experiment [5] and in experiment [7].

As for `COc1ccc(CN(CCN(C)C)c2ncccn2)cc1`, the Potency entry in experiment [8], in [2], in [9] and in experiment [6] was “inactive” in each case. Further, the compound was classed as inactive in experiment [4], in experiment [5] and in experiment [7].

With `CCCc1nc(C)c2c(=O)[nH]c(-c3cc(S(=O)(=O)N4CCN(CC)CC4)ccc3OCC)nn12`, the Potency result in [1], in experiment [9], in experiment [3] and in [6] was “inactive” each time. The result in experiment [4], in experiment [5] and in experiment [7] was inactive.

For `CC(COc1ccccc1)NC(C)C(O)c1ccc(O)cc1` (stereo unspecified), the Potency entry in [1], in experiment [8], in [9] and in experiment [3] was “inactive” each time. The fluorescence, relative to Rose Bengal in experiment [4] was -0.283% [at 18.6 µM]. For the same compound, the fluorescence, % of fluorescein control in experiment [5] was -0.086% [at 18.6 µM]. The fluorescence, % of triamterene in experiment [6] was -0.0294% [at 18.6 µM]. For the same compound, the fluorescence, % of fluorescent control in experiment [7] was -0.22% [at 18.6 µM].

Turning to `CC(C(=O)O)c1ccc(/C=C2\CCCCC2=O)cc1` (stereo unspecified), the Potency result in [8], in experiment [9] and in experiment [6] was “inactive” in each case. Moreover, the compound was classed as inactive in experiment [4], in experiment [5] and in experiment [7].

Regarding `Cc1nc2sccn2c(=O)c1CCN1CCC(=C(c2ccc(F)cc2)c2ccc(F)cc2)CC1`, the Potency entry in experiment [1], in [2] and in experiment [6] was “inactive” in each case. The call in experiment [4], in experiment [5] and in experiment [7] was inactive.

With `CC(=O)c1ccc(Cl)c(Cl)c1Cl`, the Potency entry in experiment [8], in experiment [2] and in experiment [6] was “inactive” each time. In addition, the call in experiment [4], in experiment [5] and in experiment [7] was inactive.

In the case of `O=C(N[C@@H](Cc1ccccc1)[C@@H](O)C(=O)N1C[C@@H](O)[C@@H](O)C1)c1cc2cc(Cl)ccc2[nH]1`, the Potency result in [8] and in [9] was “inactive” throughout. The call in [4], in experiment [5] and in experiment [7] was inactive.

As to `Nc1ccc(C(=O)Oc2ccccc2)c(O)c1`, the Potency in experiment [1] is 9.44 µM (active); in [3], 29.8 µM (active). The Potency result in experiment [8] and in experiment [6] was “inactive” each time. Also, the call in experiment [4] and in experiment [7] was inactive.

On to `CCC(C)C1N=C(C)C(C)S1` (stereo unspecified), for which the Potency entry in [8], in experiment [2], in experiment [9], in [3] and in [6] was “inactive” in each case. For the same compound, the outcome in experiment [4], in [5] and in [7] was inactive.

With `SCCOCCOCCS`, the Potency entry in experiment [1], in experiment [8], in [9] and in [6] was “inactive” in each case. Besides, the compound was called inactive in experiment [4], in experiment [5] and in experiment [7].
